Where “and” joins values, the source holds several entries; their conditions need not be identical. Equal values may be shown once. The panel holds about 83,000 compounds, 20% with a hit somewhere; the sample as a whole holds those more often.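 Compound tested at a single concentration for 48 hours in 96-well plates; a percent growth value below 10 was scored as active.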 Calls of active or inactive are those of the source.
Experiments:
Test in all cases: NCI-60 one-dose screen, 48 h (100 = growth as untreated, 0 = no growth, -100 = all killed)
Details in all cases: 10 µM unless noted
[1] = test system: SR leukemia
[2] = test system: RPMI-8226 leukemia
[3] = test system: OVCAR-8 ovarian
[4] = test system: OVCAR-5 ovarian
[5] = test system: OVCAR-4 ovarian
[6] = test system: SK-OV-3 ovarian
[7] = test system: IGROV1 ovarian
[8] = test system: OVCAR-3 ovarian
[9] = test system: HS 578T breast
[10] = test system: NCI/ADR-RES ovarian
[11] = test system: T-47D breast
[12] = test system: BT-549 breast
[13] = test system: MDA-MB-435 melanoma
[14] = test system: SW-620 colon
[15] = test system: MCF7 breast
[16] = test system: HCT-116 colon
[17] = test system: HCC-2998 colon
[18] = test system: KM12 colon
[19] = test system: MDA-MB-468 breast

Measured: growth

NS(=O)(=O)c1ccc(N2N=C(c3ccc(NC(=O)Nc4ccccc4)cc3)CC2c2ccc(Br)cc2)cc1 (configuration not stated)
inactive: [1] 13%
active: [2] 4.09% | [3] -32.7% | [4] -98.2% | [5] -85.2% | [6] -61.7% | [7] -86.7% | [8] -29.7% | [9] -24.5% | [10] -83.4% | [11] -73.8% | [12] -81.1% | [13] -93.8% | [14] -3.46% | [15] -79.1% | [16] -68.1% | [17] -100% | [18] -15.7% | [19] -95%

O=C(CCl)Nc1ccc(C(=O)/C=C/c2cc3ccccc3nc2Cl)cc1
-68.6% (active) and 22.5% (inactive): [18]
-59.6% (active) and 54.7% (inactive): [5]
-54.9% (active) and 52.1% (inactive): [13]
-57.1% (active) and 24.9% (inactive): [15]
active: [10] -26.4% and 4.54%
-82.4% (active) and 45.6% (inactive): [12]
-93.4% (active) and 51.1% (inactive): [17]
-84.1% (active) and 39.2% (inactive): [7]
-46.9% (active) and 51.1% (inactive): [11]
-59.5% (active) and 42.4% (inactive): [8]
-61.1% (active) and 55.9% (inactive): [4]
-78.3% (active) and 48.9% (inactive): [14]
-69.5% (active) and 25.5% (inactive): [1]
8.67% (active) and 39.7% (inactive): [16]
-36.6% (active) and 40.5% (inactive): [2]
-82.5% (active) and 54.9% (inactive): [19]
inactive: [3] 14.6% and 48.6% | [6] 70.5% and 66.7% | [9] 42.1% and 53.7%

O=S(=O)(c1nc(-c2ccc(Br)cc2)oc1-c1ccc(Cl)cc1)N1CCCC(O)C1 (configuration not stated)
inactive: [1] 37.2% | [2] 29.7% | [3] 68.4% | [4] 87.8% | [5] 43% | [6] 101% | [7] 87.8% | [8] 63.1% | [9] 82.1% | [10] 31.3% | [11] 28.8% | [12] 76.1% | [13] 60% | [14] 57% | [15] 41.5% | [16] 42.5% | [17] 33.8% | [18] 39% | [19] 45.6%

Clc1ccc(-c2nc3ccc(-c4nnc(SCc5ccccc5)o4)cc3[nH]2)cc1
active: [3] 8.94% | [5] 3.57% | [8] -1.55% | [10] -9.86% | [11] 7.8% | [15] 8.62% | [16] 2.75%
inactive: [1] 23.3% | [2] 27.7% | [4] 32.4% | [6] 83.1% | [7] 27.1% | [9] 48.7% | [12] 58.7% | [13] 62.6% | [14] 12.9% | [17] 39.4% | [18] 35.5% | [19] 11%

O=C(NNC(=O)c1ccc(OCc2nc3ccc(Cl)cc3[nH]2)cc1)Nc1ccc(Cl)c(C(F)(F)F)c1
inactive: [1] 50.3% | [2] 35.9% | [3] 19.1% | [4] 76.4% | [5] 80.1% | [6] 92.4% | [7] 69.6% | [8] 51.8% | [9] 57.2% | [10] 95.4% | [11] 16.4% | [12] 64.7% | [13] 51.4% | [14] 65% | [15] 49.5% | [17] 73.9% | [18] 49.1% | [19] 22.4%
active: [16] 4.53%

COc1ccc(N=Nc2c(N)nn3c(-c4ccc(OC)c(OC)c4)ccnc23)cc1
active: [17] -35.9%
inactive: [1] 77.7% | [2] 65.6% | [3] 78.8% | [4] 87.1% | [5] 95.5% | [6] 56.4% | [7] 95.4% | [8] 109% | [9] 98.4% | [10] 79.2% | [11] 62% | [12] 65.6% | [13] 81.9% | [14] 95.2% | [15] 84.9% | [16] 72.5% | [18] 97.9% | [19] 80.2%

COC(=O)CSC1=C(C)C(=O)C(OC)=C(OC)C1=O
inactive: [1] 57% | [2] 65.6% | [3] 92.2% | [4] 110% | [5] 94.2% | [6] 100% | [7] 106% | [8] 91.8% | [9] 79.2% | [10] 96.6% | [11] 36.2% | [12] 79% | [13] 89.2% | [14] 84.5% | [15] 86.6% | [16] 29.6% | [17] 120% | [18] 93.5% | [19] 52%

CCN1CCN(Cc2ccc(C(=O)Nc3cccc(Nc4ccc5c(OC)cccc5n4)c3)cc2C(F)(F)F)CC1
active: [1] -35.1% | [2] -34.8% | [3] -66.1% | [4] -91.9% | [5] -53.1% | [6] -8.33% | [7] -83.6% | [8] 4.54% | [9] -16.4% | [10] -81% | [11] -71.4% | [12] -94% | [13] -94.9% | [14] 7.01% | [15] -89.1% | [16] -56.4% | [17] -94% | [18] -37.6% | [19] -94.7%

C#CCN(C)CCCOc1ccc(N(C)C(=O)c2cc(C(C)C)c(O)cc2O)cc1Cl
active: [1] -13.5% | [2] 8.9% | [3] 9.81% | [10] -5.62% | [12] 9.45% | [13] 4.66% | [15] 7.62% | [16] 7.57% | [17] -38.4% | [18] 5.69% | [19] -30.8%
inactive: [4] 29.4% | [5] 36.1% | [6] 16.2% | [7] 11.4% | [8] 30.7% | [9] 26.3% | [11] 11% | [14] 12.2%

CN(C)c1nc(NCCNS(=O)(=O)c2ccc(C3=Nc4c(N)nc(N)nc4NC(c4ccc(Cl)cc4)C3)cc2)nc(N2CCOCC2)n1 (configuration not stated)
inactive: [1] 31.9% | [2] 21.4% | [3] 64.3% | [4] 82.7% | [5] 66.9% | [6] 75.9% | [7] 45% | [8] 65.5% | [9] 45.2% | [10] 85.7% | [11] 43% | [12] 35.4% | [13] 60.1% | [14] 82.8% | [15] 22.4% | [16] 30.9% | [17] 39.3% | [18] 52.9%
active: [19] 6.95%

O=C1CCC(N2C(=O)c3cccc(NCCCCCC(=O)N4CCN(c5ccc6nc7c(nc6c5C(F)(F)F)C(=O)c5ncccc5C7=O)CC4)c3C2=O)C(=O)N1 (configuration not stated)
active: [1] 8.9% | [2] -0.232% | [3] -53.3% | [4] -90.5% | [5] -83.4% | [6] -66.9% | [7] -75.4% | [8] -50.4% | [9] -11.5% | [11] -41.1% | [12] -76.8% | [13] -79.8% | [14] -50.9% | [15] -71.6% | [16] -86% | [17] -98% | [18] -49.6% | [19] -49.9%
inactive: [10] 19.6%

COc1cc(C2CC(c3ccc(S(=O)(=O)NCCNc4nc(N(C)C)nc(N5CCOCC5)n4)cc3)=Nc3c(N)nc(N)nc3N2)cc(OC)c1OC (configuration not stated)
inactive: [1] 93.3% | [2] 84.9% | [3] 103% | [4] 93.4% | [5] 95.1% | [6] 115% | [7] 105% | [8] 105% | [9] 76.6% | [10] 92.8% | [11] 95% | [12] 95.2% | [13] 104% | [14] 99% | [15] 95.1% | [16] 90% | [17] 109% | [18] 100% | [19] 95.4%

CCc1ccccc1-c1nc(CN[C@@H]2C[C@@H]3C[C@H]([C@H]2C)C3(C)C)c(C)o1
active: [1] -15.6% | [2] -13.9% | [3] -66.4% | [4] -87.4% | [5] -42.9% | [6] -79.8% | [7] -85% | [8] -61.6% | [9] -43.4% | [10] -78.4% | [11] -60.3% | [12] -89.7% | [13] -79.5% | [14] -43.5% | [15] -84.4% | [16] -82.4% | [17] -83.9% | [18] -87.4% | [19] -83.4%
